Assay results from PubChem BioAssay (NCATS).
Inconclusive results are not listed. Calls of active or inactive are those of the source. Calls follow the shape of the dose curve; as a rule, active = well fitted inhibition curve with a large enough effect; inconclusive = small, poorly fitted or top-dose-only effect; inactive = flat fitted curve, though single readings scatter.

Tests used:
[1] = qHTS profiling for inhibitors of Plasmodium falciparum proliferation (AID 504749);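 also: 0% = DMSO vehicle and full inhibition = artemisinin control; nearly all actives have a fitted effect of over 60% in size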; conditions: P. falciparum in erythrocytes, SYBR Green DNA, 72 h, at 28.7 µM (top of the series)
Method in brief: (§1)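 In a 72 h erythrocytic culture (37 C, humidified, 5% CO2) at 2.5% hematocrit and 0.3% starting parasitemia, compounds were tested; SYBR Green I in detergent lysis buffer stained parasite DNA overnight.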

3D7 = assay: as above; conditions: P. falciparum in erythrocytes, SYBR Green DNA, 72 h; series mostly up to 28.7 µM
Method in brief: as §1

7G8 = assay: as above; conditions: P. falciparum in erythrocytes, SYBR Green DNA, 72 h; series mostly up to 28.7 µM
Method in brief: as §1

AA1029 = assay: as above; conditions: P. falciparum in erythrocytes, SYBR Green DNA, 72 h; series mostly up to 28.7 µM
Method in brief: as §1

AS120 = assay: as above; conditions: P. falciparum in erythrocytes, SYBR Green DNA, 72 h; series mostly up to 28.7 µM
Method in brief: as §1

ATS189 = assay: as above; conditions: P. falciparum in erythrocytes, SYBR Green DNA, 72 h; series mostly up to 28.7 µM
Method in brief: as §1

ATS95 = assay: as above; conditions: P. falciparum in erythrocytes, SYBR Green DNA, 72 h; series mostly up to 28.7 µM
Method in brief: as §1

C2A = assay: as above; conditions: P. falciparum in erythrocytes, SYBR Green DNA, 72 h; series mostly up to 28.7 µM
Method in brief: as §1

CP185 = assay: as above; conditions: P. falciparum in erythrocytes, SYBR Green DNA, 72 h; series mostly up to 28.7 µM
Method in brief: as §1

CP191 = assay: as above; conditions: P. falciparum in erythrocytes, SYBR Green DNA, 72 h; series mostly up to 28.7 µM
Method in brief: as §1

CP192 = assay: as above; conditions: P. falciparum in erythrocytes, SYBR Green DNA, 72 h; series mostly up to 28.7 µM
Method in brief: as §1

CCOC(=O)[C@@H](N)CS
inactive: activity, negative = inhibition ([1]; parasite line A) -7.81% | activity, negative = inhibition ([1]; parasite line B) 16.4% | Potency (3D7) | Potency (7G8) | Potency (AA1029) | Potency (AS120) | Potency (ATS189) | Potency (ATS95) | Potency (C2A) | Potency (CP185) | Potency (CP191) | Potency (CP192)

NCC[C@H](O)C(=O)N[C@@H]1C[C@H](N)[C@@H](O[C@H]2O[C@H](CN)[C@@H](O)[C@H](O)[C@H]2O)[C@H](O)[C@H]1O[C@H]1O[C@H](CO)[C@@H](O)[C@H](N)[C@H]1O
inactive: activity, negative = inhibition ([1]; parasite line A) 2.54% | activity, negative = inhibition ([1]; parasite line B) 0.715% | Potency (3D7) | Potency (7G8) | Potency (AA1029) | Potency (AS120) | Potency (ATS189) | Potency (ATS95) | Potency (C2A) | Potency (CP185) | Potency (CP191) | Potency (CP192)

CCCCC[C@H](O)/C=C/[C@@H]1[C@H]2C/C(=C/CCCC(=O)O)O[C@H]2C[C@H]1O
inactive: activity, negative = inhibition ([1]; parasite line A) -0.331% | activity, negative = inhibition ([1]; parasite line B) 0.715% | Potency (3D7) | Potency (7G8) | Potency (AA1029) | Potency (AS120) | Potency (ATS189) | Potency (ATS95) | Potency (C2A) | Potency (CP185) | Potency (CP191) | Potency (CP192)

COc1cc2c(cc1OC)[C@@H](Cc1cc(OC)c(OC)c(OC)c1)[N+](C)(CCCOC(=O)CC/C=C/CCC(=O)OCCC[N+]1(C)CCc3cc(OC)c(OC)cc3[C@H]1Cc1cc(OC)c(OC)c(OC)c1)CC2 (some centres not stated)
inactive: activity, negative = inhibition ([1]; parasite line A) 0.013% | activity, negative = inhibition ([1]; parasite line B) -1.97% | Potency (3D7) | Potency (7G8) | Potency (AA1029) | Potency (AS120) | Potency (ATS189) | Potency (ATS95) | Potency (C2A) | Potency (CP185) | Potency (CP191) | Potency (CP192)

c1ccc(-n2cnnn2)cc1
inactive: activity, negative = inhibition ([1]; parasite line A) 4.13% | activity, negative = inhibition ([1]; parasite line B) -7.64% | Potency (3D7) | Potency (7G8) | Potency (AA1029) | Potency (AS120) | Potency (ATS189) | Potency (ATS95) | Potency (C2A) | Potency (CP185) | Potency (CP191) | Potency (CP192)

NCC(O)CC(=O)O (configuration not stated)
inactive: activity, negative = inhibition ([1]; parasite line A) 13% | activity, negative = inhibition ([1]; parasite line B) 3.91% | Potency (3D7) | Potency (7G8) | Potency (AA1029) | Potency (AS120) | Potency (ATS189) | Potency (ATS95) | Potency (C2A) | Potency (CP185) | Potency (CP191) | Potency (CP192)

CC1(C)S[C@@H]2[C@H](NC(=O)C3(N)CCCCC3)C(=O)N2[C@H]1C(=O)O
inactive: activity, negative = inhibition ([1]; parasite line A) 1.02% | activity, negative = inhibition ([1]; parasite line B) 10.4% | Potency (3D7) | Potency (7G8) | Potency (AA1029) | Potency (AS120) | Potency (ATS189) | Potency (ATS95) | Potency (C2A) | Potency (CP185) | Potency (CP191) | Potency (CP192)

NCC[C@H](O)C(=O)N[C@@H]1C[C@H](N)[C@@H](O[C@H]2O[C@H](CN)CC[C@H]2N)[C@H](O)[C@H]1O[C@H]1O[C@H](CO)[C@@H](O)[C@H](N)[C@H]1O
inactive: activity, negative = inhibition ([1]; parasite line A) -7.43% | activity, negative = inhibition ([1]; parasite line B) 9.77% | Potency (3D7) | Potency (7G8) | Potency (AA1029) | Potency (AS120) | Potency (ATS189) | Potency (ATS95) | Potency (C2A) | Potency (CP185) | Potency (CP191) | Potency (CP192)

CCCc1nc(C(C)(C)O)c(C(=O)OCc2oc(=O)oc2C)n1Cc1ccc(-c2ccccc2-c2nn[nH]n2)cc1
inactive: activity, negative = inhibition ([1]; parasite line A) -15.7% | activity, negative = inhibition ([1]; parasite line B) -20.3% | Potency (3D7) | Potency (7G8) | Potency (AA1029) | Potency (AS120) | Potency (ATS189) | Potency (ATS95) | Potency (C2A) | Potency (CP185) | Potency (CP191) | Potency (CP192)

Cc1ccccn1
inactive: activity, negative = inhibition ([1]; parasite line A) 14.6% | activity, negative = inhibition ([1]; parasite line B) 15% | Potency (3D7) | Potency (7G8) | Potency (AA1029) | Potency (AS120) | Potency (ATS189) | Potency (ATS95) | Potency (C2A) | Potency (CP185) | Potency (CP191) | Potency (CP192)

COC(=O)CCC[N+](C)(C)C
inactive: activity, negative = inhibition ([1]; parasite line A) 18.8% | activity, negative = inhibition ([1]; parasite line B) 3.25% | Potency (3D7) | Potency (7G8) | Potency (AA1029) | Potency (AS120) | Potency (ATS189) | Potency (ATS95) | Potency (C2A) | Potency (CP185) | Potency (CP191) | Potency (CP192)

CSCCC(N)C(=O)O (configuration not stated)
inactive: activity, negative = inhibition ([1]; parasite line A) 6.14% | activity, negative = inhibition ([1]; parasite line B) 15.2% | Potency (3D7) | Potency (7G8) | Potency (AA1029) | Potency (AS120) | Potency (ATS189) | Potency (ATS95) | Potency (C2A) | Potency (CP185) | Potency (CP191) | Potency (CP192)

O=[n+]1ccn([O-])c2ccccc21
inactive: activity, negative = inhibition ([1]; parasite line A) 14.9% | activity, negative = inhibition ([1]; parasite line B) 3.55% | Potency (3D7) | Potency (7G8) | Potency (AA1029) | Potency (AS120) | Potency (ATS189) | Potency (ATS95) | Potency (C2A) | Potency (CP185) | Potency (CP191) | Potency (CP192)

Nc1nccs1
inactive: activity, negative = inhibition ([1]; parasite line A) 12.4% | activity, negative = inhibition ([1]; parasite line B) 11.4% | Potency (3D7) | Potency (7G8) | Potency (AA1029) | Potency (AS120) | Potency (ATS189) | Potency (ATS95) | Potency (C2A) | Potency (CP185) | Potency (CP191) | Potency (CP192)

c1ccc2ccccc2c1
inactive: activity, negative = inhibition ([1]; parasite line A) 8.79% | activity, negative = inhibition ([1]; parasite line B) 4.51% | Potency (3D7) | Potency (7G8) | Potency (AA1029) | Potency (AS120) | Potency (ATS189) | Potency (ATS95) | Potency (C2A) | Potency (CP185) | Potency (CP191) | Potency (CP192)

OC[C@H]1O[C@@](CO)(O[C@H]2O[C@H](CO)[C@@H](O)[C@H](O)[C@H]2O)[C@@H](O)[C@@H]1O
inactive: activity, negative = inhibition ([1]; parasite line A) 11.2% | activity, negative = inhibition ([1]; parasite line B) -0.203% | Potency (3D7) | Potency (7G8) | Potency (AA1029) | Potency (AS120) | Potency (ATS189) | Potency (ATS95) | Potency (C2A) | Potency (CP185) | Potency (CP191) | Potency (CP192)
